# Experimental data taken from PubChem BioAssay (EPA / NIEHS).
# “And” between values parts separate entries of the source, which are not always exact repeats. Identical values can stand only once. Where a structure was tested more than once in an assay, its records may differ in their call. The source made the active and inactive calls. How the source made its calls: active means hit-call score of the fitted dose curve at least 0.9, where 1 is the maximum; inactive means score below 0.9.
# Columns and labels:
# [1] = read-out: Interleukin-8 (IL8), CXCL8 (gene 3576); assay: BSK_BF4T_IL8: BioMAP Diversity Plus: BF4T Assay for Interleukin-8 (IL8) Biomarker Activity (AID 2284263); conditions: primary human bronchial epithelial cells with fibroblasts
# Procedure, shortened: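 Human bronchial epithelial cells with dermal fibroblasts co-culture; IL-8 measured by ELISA 24 hours after dosing, fitted vs DMSO. Cytotoxicity tracked in parallel cultures by SRB total-protein staining.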
# [2] = read-out: Interleukin-1 alpha (IL1a), IL1A (gene 3552); assay: BSK_BF4T_IL1a: BioMAP Diversity Plus: BF4T Assay for Interleukin-1 alpha (IL1a) Biomarker Activity (AID 2284264); conditions: primary human bronchial epithelial cells with fibroblasts
# Procedure, shortened: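 Human bronchial epithelial cells co-cultured with dermal fibroblasts, dosed and read at 24 h. Secreted/surface IL-1α quantified by ELISA; gain-of-signal fitted relative to DMSO baseline. Parallel SRB total-protein staining tracked cytotoxicity.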
# [3] = BSK_MyoF_SRB: Viability Assessment in the BioMAP Diversity Plus: MyoF Assay (AID 2284267); conditions: primary human lung fibroblasts;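 further: total protein by SRB absorbance in parallel cultures as cytotoxicity measure; cells assessed 24 h after compound addition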
# Procedure, shortened: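 Human lung fibroblasts dosed with chemical and assessed 24 h later for overt cytotoxicity in parallel cultures. Total protein quantified by sulforhodamine B staining (0.1% SRB after 10% TCA fixation), read at 560 nm, analysed in positive direction versus DMSO baseline.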
# [4] = read-out: Matrix Metallopeptidase 1 (MMP1), MMP1 (gene 4312); assay: BSK_MyoF_MMP1: BioMAP Diversity Plus: MyoF Assay for Matrix Metallopeptidase 1 (MMP1) Biomarker Activity (AID 2284268); conditions: primary human lung fibroblasts
# Procedure, shortened: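 Lung fibroblast cultures were dosed with test chemicals and, after 24 h, MMP1 levels were measured by ELISA; responses were referenced to DMSO and analysed for increases.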
# [5] = read-out: TIMP metallopeptidase inhibitor 1 (TIMP1), TIMP1 (gene 7076); assay: BSK_MyoF_TIMP1: BioMAP Diversity Plus: MyoF Assay for TIMP metallopeptidase inhibitor 1 (TIMP1) Biomarker Activity (AID 2284269); conditions: primary human lung fibroblasts
# Procedure, shortened: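 ELISA quantified TIMP-1 levels after 24 h dosing of primary human lung fibroblasts, with DMSO as baseline. Parallel SRB total protein staining (0.1% SRB after TCA fixation, 560 nm) flagged overt cytotoxicity.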
# [6] = read-out: Matrix Metallopeptidase 1 (MMP1), MMP1 (gene 4312); assay: BSK_BF4T_MMP1: BioMAP Diversity Plus: BF4T Assay for Matrix Metallopeptidase 1 (MMP1) Biomarker Activity (AID 2284270); conditions: primary human bronchial epithelial cells with fibroblasts
# Procedure, shortened: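 Co-culture of human bronchial epithelial cells and dermal fibroblasts; MMP-1 levels measured by ELISA 24 hours after chemical dosing, relative to DMSO. Cytotoxicity checked in parallel cultures by SRB total-protein staining.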
# [7] = read-out: Tissue plasminogen activator (tPA), PLAT (gene 5327); assay: BSK_BF4T_tPA: BioMAP Diversity Plus: BF4T Assay for Tissue plasminogen activator (tPA) Biomarker Activity (AID 2284272); conditions: primary human bronchial epithelial cells with fibroblasts
# Procedure, shortened: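 tPA level quantified by ELISA at 24 h post-treatment in bronchial epithelial/dermal fibroblast co-cultures, gain of signal scored against DMSO baseline. Parallel cultures stained with 0.1% SRB (560 nm) to flag overt cytotoxicity.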
# [8] = read-out: Decorin, DCN (gene 1634); assay: BSK_MyoF_Decorin: BioMAP Diversity Plus: MyoF Assay for Decorin Biomarker Activity (AID 2284265); conditions: primary human lung fibroblasts
# Procedure, shortened: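 Compound is added to lung fibroblast cultures; cells incubate 24 h; decorin is then measured by ELISA; the response is analysed upward against DMSO controls.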
# [9] = read-out: KRT18 (gene 3875); assay: BSK_BF4T_Keratin818: BioMAP Diversity Plus: BF4T Assay for Keratin 818 Biomarker Activity (AID 2284266); conditions: primary human bronchial epithelial cells with fibroblasts
# Procedure, shortened: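 Co-culture of human bronchial epithelial cells and dermal fibroblasts, chemical exposure 24 h. Keratin 8/18 measured by ELISA; positive-direction fit vs DMSO. SRB total protein run in parallel cultures for cytotoxicity.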
# [10] = read-out: Matrix Metallopeptidase 3 (MMP3), MMP3 (gene 4314); assay: BSK_BF4T_MMP3: BioMAP Diversity Plus: BF4T Assay for Matrix Metallopeptidase 3 (MMP3) Biomarker Activity (AID 2284271); conditions: primary human bronchial epithelial cells with fibroblasts
# Procedure, shortened: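 Co-culture of human bronchial epithelial cells and dermal fibroblasts dosed 24 h; MMP-3 measured by ELISA, positive-direction fit versus DMSO. Cytotoxicity tracked by SRB total-protein staining (560 nm) in parallel cultures.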
smiles,measurement,setting,value
FC(F)(F)C(F)(F)C(F)(F)C(F)(F)C(F)(F)C(F)(F)CC[Si](Cl)(Cl)Cl,outcome,[1],inactive
same,outcome,[2],inactive
same,outcome,[3],inactive
same,outcome,[4],inactive
same,outcome,[5],inactive
same,outcome,[6],inactive
same,outcome,[7],inactive
OC(O)C(F)(F)C(F)(F)F,outcome,[1],inactive
same,outcome,[2],inactive
same,outcome,[8],inactive
same,outcome,[9],inactive
same,outcome,[3],inactive
same,outcome,[4],inactive
same,outcome,[5],inactive
same,outcome,[6],inactive
same,outcome,[7],inactive
C[Si](Cl)(Cl)CCC(F)(F)C(F)(F)C(F)(F)C(F)(F)C(F)(F)C(F)(F)F,outcome,[2],inactive
same,outcome,[3],inactive
same,outcome,[4],inactive
same,outcome,[5],inactive
same,outcome,[6],inactive
same,outcome,[7],inactive
O=C(F)C1(F)C(F)(F)C(F)(F)C(F)(F)C(F)(F)C1(F)F,outcome,[1],inactive
same,outcome,[2],inactive
same,outcome,[3],inactive
same,outcome,[4],inactive
same,outcome,[5],inactive
same,outcome,[6],inactive
same,outcome,[10],inactive
same,outcome,[7],inactive
C=CC(=O)OCC(F)(F)C(F)(F)C(F)(F)COC(=O)C=C,AC50,[2],40.5 µM (active) and 41.3 µM (active)
same,AC50,[8],12.2 µM (active) and 9.13 µM (active)
same,AC50,[3],10.6 µM (active)
same,outcome,[4],inactive
same,AC50,[5],16.9 µM (active) and 13.9 µM (active)
same,AC50,[6],50.2 µM (active)
same,outcome,[6],inactive
same,AC50,[7],8.12 µM (active)
CN(C(=O)C(F)(F)C(F)(F)C(F)(F)F)[Si](C)(C)C,outcome,[2],inactive
same,outcome,[3],inactive
same,outcome,[4],inactive
same,outcome,[5],inactive
same,outcome,[6],inactive
same,outcome,[10],inactive
same,outcome,[7],inactive
CCN(CCO)S(=O)(=O)C(F)(F)C(F)(F)C(F)(F)C(F)(F)C(F)(F)C(F)(F)C(F)(F)C(F)(F)F,outcome,[2],inactive
same,AC50,[3],19.4 µM (active) and 23.3 µM (active)
same,AC50,[4],7.69 µM (active) and 8.4 µM (active)
same,AC50,[5],30 µM (active)
same,outcome,[5],inactive
same,outcome,[6],inactive
same,AC50,[7],13.6 µM (active)
same,outcome,[7],inactive
C=C(C)C(=O)OCC(F)(F)C(F)(F)C(F)(F)C(F)F,outcome,[2],inactive
same,outcome,[9],inactive
same,outcome,[3],inactive
same,outcome,[4],inactive
same,outcome,[5],inactive
same,outcome,[6],inactive
same,outcome,[7],inactive
O=S(=O)(OCC(F)(F)F)C(F)(F)C(F)(F)C(F)(F)C(F)(F)F,outcome,[2],inactive
same,outcome,[3],inactive
same,outcome,[4],inactive
same,outcome,[5],inactive
same,outcome,[6],inactive
same,outcome,[10],inactive
same,outcome,[7],inactive
O=C(Cl)C(F)(F)C(F)(F)C(F)(F)C(F)(F)C(F)(F)C(F)(F)C(F)(F)F,outcome,[2],inactive
same,outcome,[3],inactive
same,outcome,[4],inactive
same,outcome,[5],inactive
same,AC50,[6],19.9 µM (active)
same,outcome,[6],inactive
same,outcome,[7],inactive
O=S(=O)(O)CCC(F)(F)C(F)(F)C(F)(F)C(F)(F)F,outcome,[2],inactive
same,outcome,[8],inactive
same,outcome,[3],inactive
same,outcome,[4],inactive
same,outcome,[5],inactive
same,outcome,[6],inactive
same,outcome,[10],inactive
same,outcome,[7],inactive
COC(F)(C(F)F)C(F)(F)F (centres undefined),outcome,[1],inactive
same,outcome,[2],inactive
same,outcome,[8],inactive
same,outcome,[9],inactive
same,outcome,[3],inactive
same,outcome,[4],inactive
same,outcome,[5],inactive
same,outcome,[6],inactive
same,outcome,[7],inactive
O=C(Cl)C(F)(F)C(F)(F)C(F)(F)C(F)(F)C(F)(F)C(F)(F)F,outcome,[2],inactive
same,outcome,[8],inactive
same,outcome,[3],inactive
same,outcome,[4],inactive
same,outcome,[5],inactive
same,outcome,[6],inactive
same,outcome,[10],inactive
same,outcome,[7],inactive
C=CC(=O)OCC(F)(F)C(F)(F)C(F)(F)C(F)(F)C(F)(F)C(F)(F)C(F)(F)C(F)F,outcome,[2],inactive
same,AC50,[8],10.3 µM (active)
same,outcome,[8],inactive
same,outcome,[3],inactive
same,AC50,[4],39.7 µM (active) and 30 µM (active)
same,outcome,[5],inactive
same,outcome,[6],inactive
same,outcome,[10],inactive
same,outcome,[7],inactive
CNS(=O)(=O)C(F)(F)C(F)(F)C(F)(F)C(F)(F)C(F)(F)C(F)(F)C(F)(F)C(F)(F)F,outcome,[2],inactive
same,outcome,[8],inactive
same,outcome,[3],inactive
same,outcome,[4],inactive
same,outcome,[5],inactive
same,outcome,[6],inactive
same,outcome,[7],inactive
FC(F)(F)C(F)(F)C(F)(F)CC1CO1 (centres undefined),outcome,[2],inactive
same,outcome,[8],inactive
same,outcome,[9],inactive
same,outcome,[3],inactive
same,outcome,[4],inactive
same,outcome,[5],inactive
same,outcome,[6],inactive
same,outcome,[7],inactive
O=C(O)CCC(F)(F)C(F)(F)C(F)(F)C(F)(F)C(F)(F)C(F)(F)C(F)(F)F,outcome,[2],inactive
same,outcome,[8],inactive
same,outcome,[3],inactive
same,outcome,[4],inactive
same,outcome,[5],inactive
same,outcome,[6],inactive
same,outcome,[7],inactive
CO[Si](C)(CCC(F)(F)C(F)(F)C(F)(F)C(F)(F)C(F)(F)C(F)(F)F)OC,outcome,[2],inactive
same,outcome,[8],inactive
same,outcome,[3],inactive
same,outcome,[4],inactive
same,outcome,[5],inactive
same,outcome,[6],inactive
same,outcome,[7],inactive
O=S(=O)(Cl)C(F)(F)C(F)(F)C(F)(F)C(F)(F)C(F)(F)C(F)(F)C(F)(F)C(F)(F)F,AC50,[2],46.3 µM (active)
same,outcome,[2],inactive
same,outcome,[3],inactive
same,outcome,[4],inactive
same,outcome,[5],inactive
same,outcome,[6],inactive
same,AC50,[7],23.2 µM (active)
same,outcome,[7],inactive
O=C(O)C(F)(F)OC(F)(F)C(F)(F)OC(F)(F)C(F)(F)OC(F)(F)F,outcome,[1],inactive
same,outcome,[2],inactive
same,outcome,[9],inactive
same,outcome,[3],inactive
same,outcome,[4],inactive
same,AC50,[5],6.35 µM (active)
same,outcome,[5],inactive
same,outcome,[6],inactive
same,outcome,[10],inactive
same,AC50,[7],20 µM (active) and 5.38 µM (active)
same,outcome,[7],inactive
NC(=O)C(F)(F)C(F)(F)C(F)(F)F,outcome,[2],inactive
same,outcome,[8],inactive
same,outcome,[3],inactive
same,outcome,[4],inactive
same,outcome,[5],inactive
same,outcome,[6],inactive
same,outcome,[10],inactive
same,outcome,[7],inactive
OCCCC(F)(F)C(F)(F)C(F)(F)C(F)(F)C(F)(F)C(F)(F)C(F)(F)C(F)(F)F,AC50,[2],46.4 µM (active) and 45.7 µM (active)
same,AC50,[8],16.4 µM (active) and 14.4 µM (active)
same,AC50,[3],12.9 µM (active) and 12.4 µM (active)
same,AC50,[4],16.3 µM (active)
same,outcome,[4],inactive
same,AC50,[5],14.5 µM (active) and 13.7 µM (active)
same,AC50,[6],49 µM (active) and 45.1 µM (active)
same,AC50,[7],22.1 µM (active) and 21 µM (active)
OCC(F)(F)C(F)(F)C(F)(F)CO,outcome,[1],inactive
same,outcome,[2],inactive
same,outcome,[3],inactive
same,outcome,[4],inactive
same,outcome,[5],inactive
same,outcome,[6],inactive
same,outcome,[10],inactive
same,outcome,[7],inactive
O=C(O)C(F)(F)C(F)(F)C(F)(F)C(=O)O,outcome,[2],inactive
same,outcome,[8],inactive
same,outcome,[3],inactive
same,outcome,[4],inactive
same,outcome,[5],inactive
same,outcome,[6],inactive
same,outcome,[7],inactive
NC(=O)C(F)(F)C(F)(F)C(F)(F)C(F)(F)C(F)(F)C(F)(F)C(F)(F)F,outcome,[2],inactive
same,outcome,[8],inactive
same,outcome,[3],inactive
same,outcome,[4],inactive
same,outcome,[5],inactive
same,outcome,[6],inactive
same,outcome,[7],inactive
